Measured values: PubChem BioAssay (Tox21)
Records with an inconclusive call do not appear. The source made the active and inactive calls. Calls follow the shape of the dose curve; as a rule, active = well fitted cell-killing curve with a large enough effect in the repeat runs; inconclusive = weak or mixed curves, or effect the other way; inactive = flat fitted curve, though single readings scatter.

Experiment: Caspase-3/7 induction in HepG2 cells by small molecules, qHTS cell viability counter screen (AID 1346981); also: nearly all actives have a fitted effect of over 30% in size
Conditions: CellTiter-Fluor fluorescence, 17 h; series mostly up to 92.4 µM; activity change, negative = cytotoxicity: at the top concentration
Text: U.S. Tox21 Program National Center for Advancing Translational Sciences [NCATS] NIH Chemical Genomics Center [NCGC] U.S. Environmental Protection Agency [EPA] National Institutes of Environmental Health Sciences [NIEHS] National Toxicology Program [NTP] U.S. Food and Drug Administration [FDA] Tox21 Assay Overview: Apoptosis is a process of programmed cell death and plays a central role in the development of multicellular organisms. It is a highly regulated process and induces cell death by activating caspases, which are the members of cysteine aspartic acid-specific protease (caspase) family. Caspases involved in apoptosis are classified by their mechanism of action as initiator caspases (caspase-2, -8, -9 and -10) and executioner caspases (caspase-3, -6, and -7). Inhibition of apoptosis results in number of cancers, autoimmune diseases, inflammatory diseases and viral infection. To identify small molecule compounds that induce apoptosis, a homogeneous, luminescent Caspase-Glo 3/7 assay was used. Wild type HepG2 cells were used to screen Tox21 libraries for identifying caspase-3/7 activity inducers. Also cytotoxicity of the compounds was tested in parallel by measuring the cell viability using CellTiter-Fluor assay system in the same wells.
Tox21 Assay Protocol Summary: HepG2 cells were dispensed at 2,000 per well in 5uL of culture medium into white solid bottom 1536-well plates (Corning Life Sciences, Corning, NY) using a Multidrop Combi (Thermo Scientific, Waltham, MA) dispenser. The assay plates were incubated at 37 C and 5% CO2 for 5hr, and then 23nL of compounds dissolved in DMSO and positive control were transferred using a Pintool station ([…], San Diego, CA). The assay plates were incubated at 37C and 5% CO2 for 17hr. For cytotoxicity read, after 16hr incubation at 37C, 1uL CellTiter-Fluor reagent (Promega Corporation, Madison, WI) was added to each well of the assay plates using Flying Reagent Dispenser (FRD, Aurora Discovery, San Diego, CA). After 1hr incubation at 37C and 5% CO2, the fluorescence signal was quantified using a ViewLux plate reader (PerkinElmer, Shelton, CT).
% is scaled to controls: 0 for no effect and ±100 for the full control effect; potency is read from the fitted curve at half-maximal effect.

SMILES	activity change, negative = cytotoxicity	Potency
CCN1C(=O)c2ccccc2C1Nc1ccc(OCCN2CCCCC2)cc1 (stereo not given)	-3.53% [at 42.5 µM] (inactive)	
CC(C)(C)CC(C)(C)c1ccc(Nc2ccc(C(C)(C)CC(C)(C)C)cc2)cc1	3.23% [at 8.39 µM] (inactive)	
FC(F)(F)c1cccc(Cl)c1	-1.41% (inactive)	
OC/C=C/CO	4.62% (inactive)	
O=C(Nc1ccc2c(O)c(N=Nc3ccc(N=Nc4ccc(S(=O)(=O)O)cc4)cc3)c(S(=O)(=O)O)cc2c1)c1ccccc1		24.3 µM (active)
C=C(C)C(=O)OCCCCCCCCCC		61.6 µM (active)
O=S(=O)(O)c1ccc(Nc2nc(Nc3ccc(/C=C/c4ccc(Nc5nc(Nc6ccc(S(=O)(=O)O)cc6)nc(N(CCO)CCO)n5)cc4S(=O)(=O)O)c(S(=O)(=O)O)c3)nc(N(CCO)CCO)n2)cc1	8.82% [at 42.5 µM] (inactive)	
c1cnccn1	-0.835% (inactive)	
Cc1ccc(N/N=c2\c(=O)cc/c(=N\Nc3ccc(S(=O)(=O)O)cc3)c2=O)c(C)c1		54.5 µM (active)
O=C(O)c1cc(=O)c2ccccc2o1	1.27% [at 42.5 µM] (inactive)	
CCOc1ccc2ccccc2c1C(=O)N[C@@H]1C(=O)N2[C@@H]1SC(C)(C)[C@@H]2C(=O)O	0.146% [at 42.5 µM] (inactive)	
COc1c(C)c2c(c(O)c1C/C=C(\C)CCC(=O)OCCN1CCOCC1)C(=O)OC2	-16% [at 42.5 µM] (inactive)	
Cc1c(N)cccc1C(F)(F)F	2.12% [at 42.5 µM] (inactive)	
CCCCCCC1CCCC(=O)O1 (stereo not given)	0.207% (inactive)	
CCO[Si](OCC)(OCC)OCC	4.59% (inactive)	
S=c1nccc[nH]1	3.66% (inactive)	
C#C[C@]1(O)CC[C@H]2[C@@H]3[C@H](C)CC4=C(CCC(=O)C4)[C@H]3CC[C@@]21C	1.83% [at 42.5 µM] (inactive)	
Cc1ccc(C)cc1	3.31% (inactive)	
Cc1cc(-c2ccc(N=Nc3cc(S(=O)(=O)O)c4ccccc4c3N)c(C)c2)ccc1N=Nc1cc(S(=O)(=O)O)c2ccccc2c1N	-10.7% (inactive)	
CCCCC/C=C\C/C=C\CCCCCCCC(=O)O	-5.78% (inactive)	

SMILES	activity change, negative = cytotoxicity	Potency
CCc1oc2ccccc2c1C(=O)c1cc(I)c(O)c(I)c1	-2.3% [at 42.5 µM] (inactive)	
c1ccsc1	-1.03% (inactive)	
CCC(=O)OC(=O)CC	1.06% (inactive)	
O=C1c2ccccc2C(=O)N1SC1CCCCC1		inactive
CC(C)=CCC1=C(O)c2ccccc2C(=O)C1=O		60.8 µM (active)
O=S(=O)(O)c1ccc(N=Nc2c(O)ccc3ccccc23)cc1		30.6 µM (active)
CCCCCCCCCCC[C@@H](C[C@@H]1OC(=O)[C@H]1CCCCCC)OC(=O)[C@H](CC(C)C)NC=O	-2.36% [at 42.5 µM] (inactive)	
CCCC1CCC(=O)CC1	1.12% (inactive)	
NC(=O)c1cccc([N+](=O)[O-])c1	-19.8% (inactive)	
[Cu+]	-1.78% (inactive)	
Cc1c(F)c(N2CCNC(C)C2)cc2c1c(=O)c(C(=O)O)cn2C1CC1 (stereo not given)	2.62% [at 42.5 µM] (inactive)	
CN1CCN2c3ccccc3Cc3ccccc3C2C1 (stereo not given)	-9.95% [at 42.5 µM] (inactive)	
CCCCOC(=O)CO	6.73% (inactive)	
O=C1CCc2ccc(OCCCCN3CCN(c4cccc(Cl)c4Cl)CC3)cc2N1		23.7 µM (active)
CC/C=C\CCCCCO	0.004% (inactive)	
CC[N+](CC)(CC)CCOC(=O)C(C1CCCC1)C1CCCC1	-0.291% [at 42.5 µM] (inactive)	
Cc1cccc2cccnc12	4.79% (inactive)	
CCCCCCCCCCCCCC[N+](C)(C)Cc1ccccc1		69.6 µM (active)
S=C([S-])NCCNC(=S)[S-].S=C([S-])NCCNC(=S)[S-].[Mn+2].[Zn+2]	3.82% [at 42.5 µM] (inactive)	
NC[C@H]1O[C@H](O[C@H]2[C@H](O[C@@H]3O[C@H](CO)[C@@H](O)[C@H]3O)C(O)[C@H](N)C[C@@H]2N)[C@H](N)[C@@H](O)[C@@H]1O (stereo not given in full)	8% [at 8.39 µM] (inactive)	
